# Molecular target: T1, ETS1 (UniProt P14921)
# T1 sequence: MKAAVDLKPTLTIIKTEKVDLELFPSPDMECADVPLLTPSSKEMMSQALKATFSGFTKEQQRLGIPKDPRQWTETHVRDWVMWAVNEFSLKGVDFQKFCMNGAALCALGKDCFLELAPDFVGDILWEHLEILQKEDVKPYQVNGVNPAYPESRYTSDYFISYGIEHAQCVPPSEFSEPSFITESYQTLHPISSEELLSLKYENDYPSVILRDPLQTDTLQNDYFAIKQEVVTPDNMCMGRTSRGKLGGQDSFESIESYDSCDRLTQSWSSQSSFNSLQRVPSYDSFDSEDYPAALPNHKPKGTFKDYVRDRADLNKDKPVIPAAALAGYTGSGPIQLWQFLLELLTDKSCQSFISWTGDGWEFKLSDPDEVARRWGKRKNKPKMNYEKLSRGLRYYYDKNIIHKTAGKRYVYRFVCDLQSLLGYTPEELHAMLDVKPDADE
# Experiment: ETS1 binding intensity (PBM fluorescence) in presence of RUNX1, normalised to ETS1-only experiment (arbitrary fluorescence units); higher = stronger binding
# Conditions: ETS1 concentration 1 nM; RUNX1 concentration 25 nM
row,Sequence,ETS1 binding intensity
1,AGGCCTCGCTTCCTCTCCTGACCACACCCTGCAGCT,590
2,TCTTCTTCCTCCCCCACCCCAAAAGCCACAGGTGAC,441
3,ACTGCTTGATTTTCAGGAAGTGGTAAAGTGGCAGGT,9050
4,GTCCCACGCGACTTCCTGCGGGAAACATGGCGGCAT,1820
5,CATACAGGATGCTGGGGTATGTAAAACAAACCACGG,678
6,TTCAGGTGACTTCCGGCCGGACCGCTGAGGACGCGG,9520
7,TGGGAACTTCCTGTGGAGGAGTGCATTGTGGGACTT,726
8,CGGCAGGGAAGCAGGAAACCGCGAGTGGAGAAAGGG,3790
9,GATACCCAGCCAGCGGAAGTGCGGTTAACTGCCCGA,18400
10,GCAGTGCAGGAAGTGCTTTGTGTGGTACAATCCCAA,2110
11,AGACCCGGAAATGGTGGGTGTTTCTTGCAACCACGG,2290
12,CTTAGTGTTTGAGGATGTGGGTTTTACAATCAGATC,2490
13,GCCGCCTCTTCCTGTGTTGCAAACCACAGGTCCACC,2340
14,CCAGCCCAGGAAACAAGGAACCCCAAAGCCACAGGA,579
15,TCTGTGAAAAAGGATGTGCGGTTATGGAGGAGAACT,3460
16,AGGAGAACTTCCGCCCTTACTATATTACCGCCGGTA,1090
17,AAGGCGGTACTTCCTCCAGCATTTGCCGCAAGTTAT,535
18,GAGCATAGCCTAGCAGGATGTGGTTAAATACATTTG,32800
19,CTGCCGGAAGCTGCCCCTCCACCATTTTGTGGCCCG,1850
20,AGAGACAGCGGGCGGAAACCGCAGAAAAAGTTGAAA,3260

row,Sequence,ETS1 binding intensity
1,GGTTTCCGGGTGAAAAAAAAAAAAAAAACCACGCCA,529
2,CTGCGTTTCCTCTGAGTTTTGCATGTTGAGGTTGGA,382
3,GCAGAGAGGAAGTGTGGGGGTGGAGGAGGCCGCAGA,973
4,TCCTGGCAGAGACCGGAAGTGCGGTCCGCGGAGCGT,43300
5,CCCTTCGCTTCCGCTCCGCGTTCCCACAATGCAGTG,1090
6,GATGCTTGTTCAGGATGCGGTTTCTTGCAGCAAGTT,2380
7,TAAGGATGTGTGGCTTCCAGATCAAAAACCGCAAAA,3920
8,GTCCTCCACTATTGTTTCCGGCCGCAGCAGAGGCGG,2090
9,GTGGGAGCGGAAGCCTGAGCGGCCTGCGGCCTCCGG,1070
10,GCTCTGCAGGATGTGGCTGTGACCGCAGTGAGGAGC,11800
11,GGCCGGGGGCAGGAAGCTGCGGCGCTGGCTCCCCCC,3390
12,GCAGAAGGATTTCCTGTTTCAGGCAACCACAGCGAC,2450
13,CACTGCGGAAGCAGTGTAGAGAGGTGGTTATCAGTG,680
14,AGGGTTACAATTTCCGTAAACCACAGAAGCAGCAGA,979
15,ACACCCCAGGCAGGATGTGGTAGGGGTTGCCCCAGA,5030
16,GTGGTCTCTCCCGGAAAAACCACTTCCACCGAGAAC,1440
17,GAAATCCATCACGGATGTGGGCTTTTTGCTCTCATT,1620
18,CGGGACCTGTTTCCTTGGGAACCACAAGATAAGACC,520
19,ATGTTAACATCCTGCCATGAAAACCGCAAGAAGGGC,3730
20,GTTTTCAAGGCAGGAAGTGGCTGTGGTGGCACGGAG,21300

# Source: the supplement of paper PMC10681739
